# Reference: PubChem BioAssay (Tox21)
# A number with no mark means an inactive call. Activity calls are given as the source filed them. The call rests on the fitted dose curve; in most records, active means well fitted curve in the direction sought with a large enough effect in the repeat runs; inconclusive means weak or mixed curves; inactive means flat fitted curve, though single readings scatter.
# Experiment: qHTS assay to test for compound auto fluorescence at 590 nm (red) in HepG2 cells (AID 720674)
# Settings: HepG2 autofluorescence, red 540/590 nm, 1 h; series mostly up to 91.3 µM
# Text: U.S. Tox21 Program National Center for Advancing Translational Sciences [NCATS] NIH Chemical Genomics Center [NCGC] U.S. Environmental Protection Agency [EPA] National Institutes of Environmental Health Sciences [NIEHS] National Toxicology Program [NTP] U.S. Food and Drug Administration [FDA] Tox21 Assay Overview: Compound auto fluorescence often interferes with screening of the compound library against various biological targets and signaling pathways. Some of these compounds may have fluorophoric properties. Such properties may interfere with the assay outputs resulting in false positives and/or negatives. To decrease such complications and ensure the compound activities are relevant in terms of biological response, the Tox21 10K compound library was screened for auto fluorescence. From the fluorophores used as reporter signals in our screening assays, the auto fluorescence equivalencies of compounds against three fluorophores have been evaluated: Triamterene, Fluorescein and Rose Bengal sodium for blue, green and red fluorescence, respectively. The fluorescence intensities were measured using Excitation/Emission wavelengths at 405/460nm, 485/535nm and 540/590nm for blue, green and red labels, respectively. This assay includes the red fluorescence data.
# Tox21 Assay Protocol Summary: 2,000 HepG2 cells in 5 uL of culture medium (MEM containing 10% FBS) per well were dispensed into black wall/clear bottom 1536-well plates using a Multidrop Combi Dispenser (ThermoFisher Scientific, Waltham, MA). The assay plates were incubated overnight at 37 C to allow cell attachment to the well bottom, followed by the transfer of 23 nL compound or DMSO vehicle by a pintool work station (Kalypsys , San Diego, CA). After the assay plates were incubated for 1 hr at 37 C and 5% CO2, fluorescence intensities in the assay plates were measured by an Envision (PerkinElmer, Shelton, CT) plate reader using three labels for measuring blue, green and red fluorescence at […] 460, 535 and 590 nm respectively.
# On the % scale 0 is the no-effect control and ±100 the full control effect.
SMILES,outcome,"fluorescence, relative to Rose Bengal"
O=C1CCCc2ccccc21,inactive,–
CC(=O)Nc1ccc(C)c(Cl)c1,inactive,–
Cc1cc2nc(N)sc2cc1C,inactive,–
Cc1c(-c2ccccc2)oc2c(C(=O)OCCN3CCCCC3)cccc2c1=O,–,0.822% [at 18.6 µM]
Oc1ccccc1F,inactive,–
Clc1cccc(-c2cc(Cl)cc(Cl)c2)c1,inactive,–
CCC1(C)NC(=O)NC1=O (stereo not given),inactive,–
CN(CC1(C)CCCO1)S(=O)(=O)c1ccc(Cl)c(S(N)(=O)=O)c1 (stereo not given),inactive,–
CCCOCCC,inactive,–
CN(C)C(=O)NC1(c2ccccc2)CCN(CCC[C@]2(c3ccc(Cl)c(Cl)c3)CCCN(C(=O)c3ccccc3)C2)CC1,–,-0.128% [at 18.6 µM]
CCN(CC)CCOc1ccc(Cc2ccccc2)cc1,inactive,–
CCNCCO,inactive,–
CCCc1c2oc(C(=O)O)cc(=O)c2cc2c(=O)cc(C(=O)O)n(CC)c12,inactive,–
CC(C)C(=O)OCC(C)(C)C(O)C(C)C (stereo not given),inactive,–
CNCCC(Oc1ccccc1OC)c1ccccc1 (stereo not given),inactive,–
C1CSCCS1,inactive,–
CCOc1ccc(NC(N)=O)cc1,inactive,–
Cc1ccc([N+](=O)[O-])c(N)c1,inactive,–
C[C@@H]1CN(c2c(F)c(F)c3c(=O)c(C(=O)O)cn(C4CC4)c3c2F)C[C@H](C)N1,inactive,–
O=C(C(Cl)Cl)N1CCOC12CCCCC2,inactive,–

SMILES,outcome,"fluorescence, relative to Rose Bengal"
CC(C)NCC(O)COc1ccc(CCOCC2CC2)cc1 (stereo not given),inactive,–
O=C1CCCCCCCCCCC(=O)OCCO1,inactive,–
CC1(O)CSC(C)(O)CS1 (stereo not given),inactive,–
COc1cc(Cl)ccc1Cl,inactive,–
C1CCOC1,inactive,–
NC(=O)Cc1cccc(C(=O)c2ccccc2)c1N,inactive,–
Cc1cc2c(s1)Nc1ccccc1N=C2N1CCN(C)CC1,inactive,–
CN(C)CCOc1ccccc1Cc1ccccc1,inactive,–
O=C(O)C(=O)Cc1c[nH]c2ccccc12,inactive,–
Cc1cc(NS(=O)(=O)c2ccc(N)cc2)nc(C)n1,inactive,–
OCCN1CCN(CCO)CC1,inactive,–
Cc1nnc(SCC2=C(C(=O)O)N3C(=O)[C@@H](NC(=O)Cn4cnnn4)[C@H]3SC2)s1,inactive,–
CCCCCCCCCCCCCCCCOP(=O)([O-])OCC[N+](C)(C)C,inactive,–
CC(CNC1CCCCC1)OC(=O)c1ccccc1 (stereo not given),–,-0.352% [at 18.6 µM]
COc1cc(C)ccc1C(C)C,inactive,–
CC[C@H]1CC[C@H](NCc2cc3c(cc2OC)[C@H]2C[C@H]2C(=O)N3C)[C@H](c2ccccc2)N1,inactive,–
Cc1ncc(CO)c(CN)c1O,inactive,–
Nc1ccc2ccccc2c1S(=O)(=O)O,inactive,–
CCOc1ccc(OCC)c(Cl)c1,inactive,–
O=S(=O)(O)C(F)(F)F,inactive,–
